The panel holds about 83,000 compounds, 20% with a hit somewhere; the sample as a whole holds those more often.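 The endpoint reported here, percent growth, reads 100 for growth as untreated, 0 for no net growth and -100 for all cells dead.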 Unmarked numbers belong to inactive results. Calls of active or inactive are those of the source. The calls were made as follows: active = growth percent below 10; inactive = the rest.
test system: NCI-H23 lung; experiment: NCI-60 one-dose screen, 48 h (100 = growth as untreated, 0 = no growth, -100 = all killed); conditions: 10 µM unless noted

SMILES | growth
COC(=O)c1sccc1-c1cc(O)c(C(=O)Nc2ccccc2)s1 | 83%
O=C(C1=Cc2cc3ccccc3n2Cc2cnnn21)c1ccc(F)cc1 | 98.9%
Cc1cccc(N2C(=O)/C(=C/C(Cl)=C/c3ccc([N+](=O)[O-])cc3)SC2=S)c1C | 10.4%
CS(=O)/C(C#N)=C\C=C\c1cccc(Cl)c1 (stereo not given) | -7.77% (active)
CCOC(=O)/C=C1\S/C(=N\Nc2cc(=O)[nH]c3ccc(Br)cc23)N(c2ccccc2)C1=O | 88.1%
Cc1ccc2nc(-c3ccc(C(=O)N/N=C/c4ccc([N+](=O)[O-])cc4)cc3)[nH]c2c1 | 101%
COc1ccc(/C=C/C(c2cc(OC)c(OC)c(OC)c2)n2cncn2)cc1O (stereo not given) | 41.5%
CCCCCCCCCCCCCCCCCCOc1ccccc1CC(=O)NCC[N+](C)(C)C | 51.6%
CCOC(=O)c1c(C)nc2ccccc2c1/C=C/c1ccc(F)cc1 | 51.3%
N#Cc1c(-c2ccccc2)cc(-c2ccccc2)n(CCCCC(=O)NO)c1=O | 25.8%
COc1cc(Cc2cc(OC)c(O)c(OC)c2)cc(OC)c1O | 87.6%
COc1cc(/C=C/c2cc(/C=C/c3ccc(O)c(OC)c3)n(C(=O)Nc3ccc(Cl)cc3)n2)ccc1O | 3.16% (active)
NS(=O)(=O)c1ccc(C(=O)NN2C(=O)c3ccccc3C2=O)cc1 | 105%
CS(=O)(=O)c1ccc(-c2nc3ccccc3n2CC(=O)N/N=C/c2ccccc2)cc1 | 94.2%
CCn1cc(C(=O)N/N=C/c2cccc(F)c2)c(=O)c2cc(F)c(N3CCNC(C)C3)c(F)c21 (stereo not given) | 76.2%
CCCC(=O)NC(c1ccc2c(c1)OCO2)c1cc(Cl)c2cccnc2c1O (stereo not given) | 48.3%
O=C(c1cccc(N2CCOCC2)n1)c1c[nH]c2ccccc12 | 92.7%
Cc1cc(C(=O)CCCC(=O)c2cc(C)c(O)c(C)c2)cc(C)c1O | 99.8%
O=C(/C=C/c1ccccc1)c1cccc2ccccc12 | 26.2%
CNC(=O)c1cc(Oc2ccc3c(c2)sc2nc(-c4ccc(NC(=O)[C@@H](NC(=O)OC)C(C)C)cc4)cn23)ccn1 | 77.6%

SMILES | growth
FC(F)(F)c1[nH]ncc1-c1nc2ccc3[nH]ncc3c2c2c1CCCC2 | 7.15% (active)
COC(=O)c1ccc2c(c1)c1c(C)c3cnccc3c(C)c1n2C | -47.1% (active)
CC1=C2[C@@H](CC1)[C@]1(C)O[C@@](C3CCNCC3)(C[C@H]1OC(=O)CO)[C@H]2OC(=O)/C=C/c1ccccc1 | 84.9%
CCOC(=O)CC1CSC(N/N=C/c2ccc(F)c(Br)c2)=N1 (stereo not given) | 99.8%
O=C1/C(=C/c2cccc(Br)c2)COc2ccc(O)cc21 | 74.8%
O=C(Cn1nc(-c2cccc3ccccc23)ccc1=O)NCc1cccc(Cl)c1 | 45.2% [50 µM]
COc1cc(O)c2c(=O)c3c(CC=C(C)C)cc(OC)c(O)c3oc2c1 | 41.4%
Nc1ccc(Br)cc1C(F)(F)F | 95.3%
O=C(Nc1ccc(Oc2cccc(Cl)c2)c(Cl)c1)c1cccnn1 | 84.1%
COc1cccc(-c2cn3nc(-c4cn(C)c5ccccc45)sc3n2)c1 | 90%
c1ccc(-c2c(-c3ccccc3)[n+](Cc3ccc4ccccc4c3)cn2Cc2ccc3ccccc3c2)cc1 | -74.9% (active)
COc1ccc(C2[C@@H](c3ccccc3)C(=O)N2c2cc(OC)c(OC)c(OC)c2)cc1F (stereo not given in full) | 25.3%
CC(C)CCC[C@@H](C)[C@H]1CC[C@H]2[C@@H]3CC=C4c5sc(Nc6cc(C(F)(F)F)cc(C(F)(F)F)c6)nc5CC[C@]4(C)[C@H]3CC[C@]12C | 93.4%
Nc1cc(C(=O)O)cc(-n2c(O)c(C=C3N=c4ccccc4=N3)sc2=S)c1 | 92.6%
COc1cccc(CNc2c3ccccc3nc3ccccc23)c1OC | 32.4%
Clc1ccc(Nc2ncc(Cc3cccc(Cl)c3Cl)s2)cc1 | 88.7%
CCOC(=O)c1cnn(CC(C)O)c1NC(=O)NCc1cccc(F)c1 (stereo not given) | 97.5%
C=C1C(=O)O[C@@H]2C3C(=C(C)CC[C@@H]12)CC1O[C@]13C (stereo not given in full) | 82.9% [6.75 µM]
CCOC(=O)C1=C(c2ccccc2)N=C2N(c3ccccc3)N=C(C(C)=O)N2C1c1ccc(F)cc1 (stereo not given) | 105%
CCCOC(=O)Nc1nc2ccc(SCC)cc2s1 | 91.9%

test system: NCI-H226 lung; experiment: as above; conditions: 10 µM unless noted

SMILES | growth
COC(=O)c1sccc1-c1cc(O)c(C(=O)Nc2ccccc2)s1 | 90.9%
O=C(C1=Cc2cc3ccccc3n2Cc2cnnn21)c1ccc(F)cc1 | 98.8%
Cc1cccc(N2C(=O)/C(=C/C(Cl)=C/c3ccc([N+](=O)[O-])cc3)SC2=S)c1C | -38.1% (active)
CS(=O)/C(C#N)=C\C=C\c1cccc(Cl)c1 (stereo not given) | 36.1%
CCOC(=O)/C=C1\S/C(=N\Nc2cc(=O)[nH]c3ccc(Br)cc23)N(c2ccccc2)C1=O | 84.1%
Cc1ccc2nc(-c3ccc(C(=O)N/N=C/c4ccc([N+](=O)[O-])cc4)cc3)[nH]c2c1 | 104%
COc1ccc(/C=C/C(c2cc(OC)c(OC)c(OC)c2)n2cncn2)cc1O (stereo not given) | 62.2%
CCCCCCCCCCCCCCCCCCOc1ccccc1CC(=O)NCC[N+](C)(C)C | 61.6%
CCOC(=O)c1c(C)nc2ccccc2c1/C=C/c1ccc(F)cc1 | 73.9%
N#Cc1c(-c2ccccc2)cc(-c2ccccc2)n(CCCCC(=O)NO)c1=O | 9.98% (active)
COc1cc(Cc2cc(OC)c(O)c(OC)c2)cc(OC)c1O | 106%
COc1cc(/C=C/c2cc(/C=C/c3ccc(O)c(OC)c3)n(C(=O)Nc3ccc(Cl)cc3)n2)ccc1O | 5.73% (active)
NS(=O)(=O)c1ccc(C(=O)NN2C(=O)c3ccccc3C2=O)cc1 | 111%
CS(=O)(=O)c1ccc(-c2nc3ccccc3n2CC(=O)N/N=C/c2ccccc2)cc1 | 98.8%
CCn1cc(C(=O)N/N=C/c2cccc(F)c2)c(=O)c2cc(F)c(N3CCNC(C)C3)c(F)c21 (stereo not given) | 97.1%
CCCC(=O)NC(c1ccc2c(c1)OCO2)c1cc(Cl)c2cccnc2c1O (stereo not given) | 50.4%
O=C(c1cccc(N2CCOCC2)n1)c1c[nH]c2ccccc12 | 82.8%
Cc1cc(C(=O)CCCC(=O)c2cc(C)c(O)c(C)c2)cc(C)c1O | 85%
O=C(/C=C/c1ccccc1)c1cccc2ccccc12 | 41.2%
CNC(=O)c1cc(Oc2ccc3c(c2)sc2nc(-c4ccc(NC(=O)[C@@H](NC(=O)OC)C(C)C)cc4)cn23)ccn1 | 56.9%

SMILES | growth
FC(F)(F)c1[nH]ncc1-c1nc2ccc3[nH]ncc3c2c2c1CCCC2 | 10.1%
COC(=O)c1ccc2c(c1)c1c(C)c3cnccc3c(C)c1n2C | -41.1% (active)
CC1=C2[C@@H](CC1)[C@]1(C)O[C@@](C3CCNCC3)(C[C@H]1OC(=O)CO)[C@H]2OC(=O)/C=C/c1ccccc1 | 92.3%
CCOC(=O)CC1CSC(N/N=C/c2ccc(F)c(Br)c2)=N1 (stereo not given) | 104%
O=C1/C(=C/c2cccc(Br)c2)COc2ccc(O)cc21 | 101%
O=C(Cn1nc(-c2cccc3ccccc23)ccc1=O)NCc1cccc(Cl)c1 | 38.2% [50 µM]
COc1cc(O)c2c(=O)c3c(CC=C(C)C)cc(OC)c(O)c3oc2c1 | 78.7%
Nc1ccc(Br)cc1C(F)(F)F | 105%
O=C(Nc1ccc(Oc2cccc(Cl)c2)c(Cl)c1)c1cccnn1 | 78.8%
COc1cccc(-c2cn3nc(-c4cn(C)c5ccccc45)sc3n2)c1 | 89.6%
c1ccc(-c2c(-c3ccccc3)[n+](Cc3ccc4ccccc4c3)cn2Cc2ccc3ccccc3c2)cc1 | -75.8% (active)
COc1ccc(C2[C@@H](c3ccccc3)C(=O)N2c2cc(OC)c(OC)c(OC)c2)cc1F (stereo not given in full) | 66.6%
CC(C)CCC[C@@H](C)[C@H]1CC[C@H]2[C@@H]3CC=C4c5sc(Nc6cc(C(F)(F)F)cc(C(F)(F)F)c6)nc5CC[C@]4(C)[C@H]3CC[C@]12C | 104%
Nc1cc(C(=O)O)cc(-n2c(O)c(C=C3N=c4ccccc4=N3)sc2=S)c1 | 85.4%
COc1cccc(CNc2c3ccccc3nc3ccccc23)c1OC | 51.6%
Clc1ccc(Nc2ncc(Cc3cccc(Cl)c3Cl)s2)cc1 | 102%
CCOC(=O)c1cnn(CC(C)O)c1NC(=O)NCc1cccc(F)c1 (stereo not given) | 103%
C=C1C(=O)O[C@@H]2C3C(=C(C)CC[C@@H]12)CC1O[C@]13C (stereo not given in full) | 88.2% [6.75 µM]
CCOC(=O)C1=C(c2ccccc2)N=C2N(c3ccccc3)N=C(C(C)=O)N2C1c1ccc(F)cc1 (stereo not given) | 97.7%
CCCOC(=O)Nc1nc2ccc(SCC)cc2s1 | 92.9%

— PubChem BioAssay (NCI)
